Values joined by “and” are separate entries in the source; they are usually repeats but may differ in a detail not shown here. Identical values can stand only once. Results filed as inconclusive are left out. Active and inactive are the calls of the source. The call rests on the fitted dose curve; in most records, active means well fitted activation curve with a large enough effect; inconclusive means small, poorly fitted or top-dose-only effect; inactive means no such curve, though single readings can be large or run the other way.
What follows are compounds tested against Cellular tumor antigen p53 (Homo sapiens) (UniProt P04637) (assay: Primary qHTS for small molecule compounds that upregulate eGFP-tagged delta133p53alpha (in N-terminal) cells. (AID 2060322;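 further: series mostly up to about 56 µM; 0% = DMSO vehicle and 100% = reference activator; nearly all actives have a fitted effect of over 75% in size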)). Settings: NCI-H358 eGFP-delta133p53alpha fluorescence, 24 h; activation: hits give high values.
How it was run: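 NCI-H358 cells pre-induced 24 h with 10 ng/ml doxycycline to express N-terminal eGFP-delta133p53alpha, then dosed 24 h at 37C without doxycycline; fixed, Hoechst-stained, GFP intensity by laser scanning cytometry, normalized to DMSO (0%) and 57.5 uM 5-azacytidine (100%).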

Chain of Cellular tumor antigen p53 (Homo sapiens) (P04637 whole entry, looked up): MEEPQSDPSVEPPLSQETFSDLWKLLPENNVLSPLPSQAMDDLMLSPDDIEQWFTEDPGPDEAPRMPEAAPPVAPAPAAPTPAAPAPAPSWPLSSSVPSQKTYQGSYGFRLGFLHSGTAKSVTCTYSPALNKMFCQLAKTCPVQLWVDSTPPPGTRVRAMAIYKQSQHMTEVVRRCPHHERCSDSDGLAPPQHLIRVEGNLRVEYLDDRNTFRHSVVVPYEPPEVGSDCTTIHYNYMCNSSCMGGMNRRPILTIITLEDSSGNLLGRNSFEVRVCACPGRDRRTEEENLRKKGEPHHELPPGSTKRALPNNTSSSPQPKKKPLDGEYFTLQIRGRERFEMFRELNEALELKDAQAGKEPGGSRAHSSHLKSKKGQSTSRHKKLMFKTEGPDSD

Q: Which activation does the source give for `CCCC1O[C@@H]2C[C@H]3[C@@H]4CCC5=CC(=O)C=C[C@]5(C)[C@H]4[C@@H](O)C[C@]3(C)[C@]2(C(=O)CO)O1` (stereo partly specified) here?
A: Its activation is -22.8% (inactive).

Q: For `Cc1nc2c(OCc3ccccc3)cccn2c1CC#N`, which activation is on record?
A: Its activation is 7.44% (inactive).

Q: How did the activation turn out when `Oc1cc(O)c2c(c1)O[C@H](c1ccc(O)c(O)c1)[C@@H](O)C2` was run?
A: Its activation is -7.14% (inactive).

Q: Which activation does the source give for `N[C@@H](CCC(=O)N[C@H](CSN=O)C(=O)NCC(=O)O)C(=O)O` here?
A: The activation was -28.5% (inactive).

Q: With `NC(N)=NC(=O)Cc1c(Cl)cccc1Cl` as the compound, how does the activation read?
A: The activation was -18.6% (inactive) and -5.21% (inactive).

Q: `Nc1nc(Cl)nc2c1ncn2[C@@H]1O[C@H](COP(=O)(O)OP(=O)(O)OP(=O)(O)O)[C@@H](O)[C@H]1O` was tested. Which activation did it give?
A: Its activation is -39.8% (inactive).

Q: Which activation does the source give for `C=C(C)C1CC=C(C(=O)O)CC1` (stereo unspecified) here?
A: The activation was -6.28% (inactive).

Q: Which activation does the source give for `O=C(Nc1ccccc1)c1cc([N+](=O)[O-])ccc1Cl` here?
A: Its activation is 24.9% (inactive).

Q: Which activation does the source give for `CC(=O)NNC(=O)N1Cc2ccccc2Oc2ccc(Cl)cc21` here?
A: Its activation is -0.739% (inactive).

Q: Which activation does the source give for `N[C@H](C(=O)O)c1cc(O)cc(O)c1` here?
A: The activation was -2.9% (inactive).

Q: For `CC(C)NCC(O)COc1ccc(COCCOC(C)C)cc1` (stereo unspecified), which activation is on record?
A: The activation was -8.37% (inactive) and -9.29% (inactive) and -8.52% (inactive).

Q: With `CN=C(N)NCCC[C@H](N)C(=O)O` as the compound, how does the activation read?
A: The activation was -4.6% (inactive).

Q: For `CCc1ccc2c(-c3cccc(Cl)c3)nc(=O)n(CC)c2n1`, which activation is on record?
A: Its activation is -40.5% (inactive).

Q: `Nc1ccn([C@H]2CC[C@@H](CO)O2)c(=O)n1` was tested. Which activation did it give?
A: The activation was 32.8% (inactive) and -1.67% (inactive) and -29% (inactive).

Q: `COc1ccc2c(c1)c(CC(=O)O)c(C)n2Cc1ccc(Cl)cc1` was tested. Which activation did it give?
A: Its activation is -32.5% (inactive).

Q: `Cn1ccnc1` was tested. Which activation did it give?
A: Its activation is -23.6% (inactive).

Q: With `N=c1nc(N2CCCCC2)cc(N)n1O` as the compound, how does the activation read?
A: Its activation is -6.36% (inactive) and -9.21% (inactive) and -2.97% (inactive).

Q: `NC(N)=NC(N)=Nc1ccccc1` was tested. Which activation did it give?
A: Its activation is -1.81% (inactive).

Q: `Nc1ncnc2c1nc(Sc1ccc(Cl)cc1)n2[C@H]1OC2COP(=O)(O)O[C@@H]2C1O` (stereo partly specified) was tested. Which activation did it give?
A: Its activation is 27.8% (inactive).

Q: With `CC1OC1P(=O)(O)O` (stereo unspecified) as the compound, how does the activation read?
A: Its activation is 13.6% (inactive).

Q: For `Clc1cccc(Cl)c1NC1=NCCN1`, which activation is on record?
A: Its activation is -3.23% (inactive) and -7.34% (inactive) and -13.7% (inactive).

Q: For `COc1cc(C(O)CO)ccc1OS(=O)(=O)O` (stereo unspecified), which activation is on record?
A: Its activation is 5.13% (inactive).

Q: How did the activation turn out when `O=C1NC(=O)c2c1c(-c1ccccc1)cc1[nH]c3ccc(O)cc3c21` was run?
A: The activation was -2.02% (inactive).

Q: With `O=C(O)C1=CCNCC1` as the compound, how does the activation read?
A: Its activation is -0.576% (inactive).

Q: `CC(N)(Cc1ccc(O)cc1)C(=O)O` (stereo unspecified) was tested. Which activation did it give?
A: The activation was -18.1% (inactive).

Q: For `Cn1c(=O)c2c(nc(/C=C/c3cccc(Cl)c3)n2C)n(C)c1=O`, which activation is on record?
A: The activation was -0.199% (inactive).
